# Test results reported in the supplement of paper PMC6555819.
# How the values were obtained:
# Test in all cases: PBM binding z-score (relative to random genomic background probes); higher = stronger binding; sequences stand for … in GC…GCGATTGACAGCGTAGAATGAAGG
# [1] = tested on: PPARg:RXRa DBDmut IVT, anti-RXR (DBD mutation: RXRa K156A/R161A, NR concentration 270 nM, RXRa partner concentration 90 nM)
# Method in brief: (§1)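 Custom Agilent 4×180K protein-binding microarrays carried double-stranded probes. Their 34-nt variable regions held direct-repeat seeds, single-nucleotide variants, half-site ablations and random human genomic background sequences. Arrays were incubated 1 h with ligand-free nuclear receptor dimers in PBS pH 7.4, 2% milk, 0.02% Triton X-100, 1 mM DTT, 0.2 mg/mL BSA and 0.4 mg/ml salmon testes DNA. Antibodies against each partner (one per run) detected binding, and scanned fluorescence was regression-normalized. Binding z-scores use random background probes as reference.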
# [2] = tested on: PPARg:RXRa IVT, anti-PPARg (NR concentration 270 nM, RXRa partner concentration 90 nM)
# Method in brief: as §1
# [3] = tested on: PPARg DBDmut:RXRa IVT, anti-PPARg (DBD mutation: PPARg1 K132A/R137A, NR concentration 270 nM, RXRa partner concentration 90 nM)
# Method in brief: as §1
# [4] = tested on: PPARg DBDmut IVT, anti-PPARg (DBD mutation: PPARg1 K132A/R137A, NR concentration 270 nM)
# Method in brief: as §1
# [5] = tested on: PPARg homodimer (NR concentration 180 nM)
# Method in brief: as §1
# [6] = tested on: PXR:RXRa (NR concentration 270 nM, RXRa partner concentration 90 nM)
# Method in brief: as §1
# [7] = tested on: PXR homodimer (NR concentration 270 nM)
# Method in brief: as §1
# [8] = tested on: RARa:RXR (NR concentration 270 nM, RXRa partner concentration 90 nM)
# Method in brief: as §1
# [9] = tested on: RARa homodimer (NR concentration 270 nM)
# Method in brief: as §1
# [10] = tested on: RARb:RXRa (NR concentration 270 nM, RXRa partner concentration 90 nM)
# Method in brief: as §1
Sequence,PBM binding z-score [1],PBM binding z-score [2],PBM binding z-score [3],PBM binding z-score [4],PBM binding z-score [5],PBM binding z-score [6],PBM binding z-score [7],PBM binding z-score [8],PBM binding z-score [9],PBM binding z-score [10]
CCTGCTAGGTAAATGGTCAGCTAAAGCAGCTCGC,1.07,0.489,-1.23,-1.53,0.311,-0.268,-0.537,-0.118,-0.6,0.261
CCTTACGGGTCACTCCAGGTTAAAGCATCGGAGT,2.31,3.73,-0.0185,-0.224,2.3,5.3,0.114,4.1,0.271,3.67
GTACCAAGGTGAATAGGTCGTTGACGAGTAGGCG,1.8,2.86,0.144,-0.0212,1.04,0.88,0.00593,1.93,-0.182,2.23
CTCGAAAGGTCGTGCTCAGGTGAGAATACCAAAC,0.69,1.89,0.151,0.41,2.63,3.35,0.0262,4.6,0.317,3.93
CCTATTACTTGACCATAAGGGCAACCGAAGCTCG,0.621,0.836,0.25,1.09,1.41,0.749,1.2,1.05,2.03,1.61
CCTACTGGGCCACGAAAGGTCGTTGATTCAGTGA,5.8,5.18,-0.547,-0.744,1.16,2.77,0.256,2.19,-0.764,1.84
CGTCCAAGGTCAAAGGTCTGTGAAGAGATGACGG,3.5,4.39,1,0.0198,3.15,4.82,1.13,6.06,0.626,5.4
TCTATGAGTTGATTAGGGCAACCGAAACAGCGGA,1.35,1.19,-0.00987,-0.582,-0.0125,0.279,-0.195,0.487,-0.0986,0.711
ATCACTAGGTAAAGTTCAGTGAAAGATCGATAGA,3.89,3.29,1.1,0.944,1.33,1.91,1.73,1.48,1.19,2.7
GGAACTAGGGCAAGTTGATAGCAGAGTTTGATGG,7.19,6.86,0.964,0.266,0.42,0.0404,0.803,-0.0697,-0.11,1.69
CCTTACGGGTCACTGACAGGTTATAGCTTTTGGA,3.62,3.94,-0.188,-0.142,1.82,3.38,-0.201,4.13,0.634,3.74
TAGCCTAGATCATGGGCCAGTATACCACGCGAAC,0.188,0.69,-0.074,-0.614,-1.13,-0.835,-0.709,-0.943,-0.47,-0.479
CATACAGGGTCAGCTAGGCCAGAGTAGGGACGGC,1.4,2.5,0.615,1.03,1.25,1.89,-0.17,2.74,0.0717,4.31
GTACCAAGGTGAATAGGTCGTTGGTGAGTAGGCG,1.63,2.76,-0.162,-0.965,0.877,0.626,-0.0296,1.9,-0.0597,2.1
AATACATGGTCATCGTAGGCCAGAGTACGCACAG,0.199,1.21,0.624,0.968,-0.153,0.3,-0.157,0.574,0.339,1.14
TGAATGAGGTTACAAGATCAGGGAACGTTGCAAA,1.92,3.07,0.903,1,0.112,0.754,-0.231,1.68,0.0919,1.73
ATCTCTAGGTAAAGATAGCTCAGTGAATGCAAAT,1.84,1.53,1.58,0.349,0.00125,-0.537,-0.0577,-0.292,0.787,-0.195
AGAATGAGGTTAGTAAGATCAGGGAATTGCGGTC,2.97,2.49,0.854,-0.148,0.454,0.1,0.333,0.331,0.721,1.22
ATAACAAGGTGATCGTGAGGTCGTTGATACTAAC,1.16,1.89,1.52,0.304,0.85,3.06,1.63,2.01,0.293,1.51
TCATATTGGTAATACAGGTGAAAGTCGGCATCTA,2.7,1.89,0.751,1.85,1.69,0.947,0.763,1.09,1.43,0.496
ACAGACAGGTAATGAAGGTAACTCAGGCTATCAT,-0.129,0.574,0.213,0.735,0.348,0.147,0.218,0.263,0.161,0.169
GCTATTAGTTGAAAGGTCAACCGAATGATTCTCG,1.5,3.85,0.539,0.804,3.47,5.54,1.29,6.55,1.86,4.97
CCTATTGGGCCAAGGTCATTGATCAGTCAAAGCA,1.98,2.52,-0.54,0.103,2.09,3.72,1.21,3.94,0.101,3.33
GAAACAGGGTCAAGGCCAGAGTACGCGTATTGAT,4.14,5.29,1.43,1.01,2.18,4.41,0.162,4.58,0.267,4.73
TCATGTAGATCAAGCAGGTTAAGAAAGCCTGAGT,2.01,0.466,0.49,0.274,0.552,0.746,0.293,0.72,-0.363,-0.0113
